13 compounds from PubChem BioAssay (NCI) can be followed below.

This is part of a sample that, as a whole, favours compounds with a hit. Of some 83,000 tested, about 20% had one in any assay.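 Values shown are percent growth following 48 h exposure of cells in 96-well plates to a single concentration of compound; below 10 was considered active.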 A number with no mark means an inactive call. Calls of active or inactive are those of the source.

The subject of the assay is RPMI-8226 leukemia. Nature of the assay: NCI-60 one-dose screen, 48 h (100 = growth as untreated, 0 = no growth, -100 = all killed). To be noted: 10 µM.
For the compound `COc1ccc(C2c3sc4ccc(C)cc4c3Oc3nc(N)nc(N)c32)cc1` (stereo not drawn), the growth was 83.6%.

As for `Cc1cc(N=C2NC(=O)S/C2=C\c2ccc(F)cc2)n[nH]1`, the growth was -14.7% (active).

Consider `Cn1cc(-c2nnc(N)nc2-c2c[nH]c3ccccc23)c2cc(Br)cnc21`, for which the growth is 26.6%.

For the compound `O=C(CC(=O)Nc1ccc(Oc2ncnc3scc(Nc4n[nH]c(=S)s4)c23)cc1)Nc1ccc(Cl)cc1`, the growth is 86.8%.

For the compound `O=C1NC2C=CC=CC2/C1=C1/SC(=S)N(C2CC(=O)N(c3ccc(Br)cc3)C2=O)C1=O` (stereo not drawn), the growth is 50%.

`CC1(C)CC(=O)C2=C(C1)N(Cc1ccc(C(=O)O)cc1)C1=C(C(=O)CC(C)(C)C1)C2c1ccc(Cl)cc1`: the growth is 113%.

Turning to `Cc1ccc2c(c1)C(=O)/C(=C/c1ccc([N+](=O)[O-])cc1)S2`, the growth was 65.2%.

For `O=C(Nc1ccc(OCc2ccc(Cl)cc2)cc1)Nc1ccc(Cl)c(C(F)(F)F)c1`, the growth is -9.46% (active).

As to `Cn1cc(-c2nc(N)nnc2-c2c[nH]c3ccccc23)c2cc(Br)cnc21`, the growth is 13%.

For the compound `O=C(CSc1nc2ccccc2c(=O)n1-c1ccc(Cl)cc1)Nc1ccc(-c2nc3ccccc3[nH]2)cc1`, the growth was 22.4%.

For the compound `Cc1ccc2c(c1)C(=O)/C(=C/c1c[nH]c3ccccc13)S2`, the growth is 32.3%.

For the compound `COc1cccc(O)c1/C=C1\SCc2cc3c(OC)cccc3[o+]c21`, the growth was 107%.

For `COc1cc(C2CC(c3ccc(Oc4ccc(Cl)cc4)cc3)=NN2c2nc(-c3ccc(Cl)cc3)c(C#N)c(N3CCOCC3)n2)cc(OC)c1OC` (stereo not drawn), the growth was 104%.
